Data as given in PubChem BioAssay (Tox21).
Records with an inconclusive call do not appear. Entries that show only a call come without a potency. Calls of active or inactive are those of the source. Calls follow the shape of the full dose curve.

Assay: p53 small molecule agonists, cell-based qHTS assay with human liver microsomes (AID 1963577);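 also: p53 response element beta-lactamase reporter cells with liver microsomes plus NADPH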
Settings: HCT-116 p53RE-bla with human liver microsomes, ratio, 16 h; series mostly up to 66 µM; activation: at the top concentration
Excerpt: National Center for Advancing Translational Sciences [NCATS]
Division of Preclinical Innovation [DPI]
U.S. Environmental Protection Agency [EPA]
National Institutes of Environmental Health Sciences [NIEHS]
National Toxicology Program [NTP]
U.S. Food and Drug Administration [FDA]
p53, a tumor suppressor protein, is activated following cellular insult, including DNA damage and other cellular stresses. The activation of p53 regulates cell fate by inducing DNA repair, cell cycle arrest, apoptosis, or cellular senescence. The activation of p53, therefore, is a good indicator of DNA damage and other cellular stresses. […] The activation of the reporter gene under culture conditions can be detected by fluorescence intensity.
Tox21 Assay Protocol Summary:
The p53RE-bla cells were dispensed at 4,000cells/3ul/well in 1536-well black-clear bottom plates. After the assay plates were incubated at 37 C, 5% CO2 incubator for 5 hours, 23 nL of compounds dissolved in DMSO, positive controls or DMSO only was transferred to the assay plate. Following compound addition, 3 uL of human liver microsomes (XenoTech, Kansas City, KS) at final concentration of 0.5 mg/mL and 1uL of Beta-Nicotinamide adenine dinucleotide 2-phosphate (NADPH) at final concentration of 0.5 mg/mL were transferred to the assay plate. The plates were incubated at 37 C for 16 hours. 1 uL of LiveBLAzer detection mixture was added to each well and the plates were incubated at room temperature in the dark for 2 h.
In the case of CCCNC(=O)NS(=O)(=O)c1ccc(Cl)cc1, the Potency is reported as “inactive”. In the case of CC(COc1ccccc1)N(CCCl)Cc1ccccc1 (stereo not given), the Potency is reported as “inactive”. With c1ccc2c(c1)Cc1ccccc1-2 the Potency was “inactive”. With CCCCOCCO the Potency was “inactive”. With O=c1[nH]c(=O)n([C@H]2C[C@H](O)[C@@H](CO)O2)cc1Br the Potency was “inactive”. For CN1C(C(=O)Nc2ccccn2)=C(O)c2ccccc2S1(=O)=O, the Potency was “inactive”. For O=C(O)Cc1ccccc1Nc1c(Cl)cccc1Cl, the Potency was “inactive”. For CCO[Si](CCCN)(OCC)OCC, the Potency was “inactive”. With NCCN1CCNCC1 the Potency was “inactive”. With C#C[C@]1(O)CC[C@H]2[C@@H]3CCC4=CC(=O)CC[C@@H]4[C@H]3CC[C@@]21CC the Potency was “inactive”. In the case of CN(N=O)C(=O)N[C@@H]1[C@@H](O)[C@H](O)[C@@H](CO)O[C@@H]1O, the Potency is reported as “inactive”. In the case of CCCCN(CCCC)CCCC, the Potency is reported as “inactive”. With O=S(=O)(O)c1ccc(O)cc1 the Potency was “inactive”. With CC(=O)Oc1ccc(C(c2ccc(OC(C)=O)cc2)c2ccccn2)cc1 the Potency was “inactive”. For CCCCCCCCOc1ccc(C(=O)c2ccccc2)c(O)c1, the Potency was “inactive”. In the case of NC(=O)NC(N)=O, the Potency is reported as “inactive”. With C=C(C)C(=O)OCC(C)C the Potency was “inactive”. With O=[N+]([O-])c1ccccc1C(F)(F)F the Potency was “inactive”. With O=c1c(-c2ccc(O)cc2)coc2cc(O)cc(O)c12 the Potency was “inactive”. With Nc1c2c(nc3ccccc13)CCCC2 the Potency was “inactive”. In the case of CC1(C)[C@@H]2CC[C@@]1(C)C(=O)C2, the Potency is reported as “inactive”. With CC(=O)[C@H]1CC[C@H]2[C@@H]3CC=C4C[C@@H](O)CC[C@]4(C)[C@H]3CC[C@]12C the Potency was “inactive”. With CCCCOC(=O)c1ccc(O)cc1 the Potency was “inactive”. For Nc1ccc(S(=O)(=O)c2ccc(N)cc2)cc1, the Potency was “inactive”. In the case of O=C(O)c1ccc(C(=O)O)cc1, the Potency is reported as “inactive”. With Nc1ccn([C@H]2CC[C@@H](CO)O2)c(=O)n1 the Potency was “inactive”. With CC(=O)c1nccs1 the Potency was “inactive”. With CCCCC(CC)CO (stereo not given) the Potency was “inactive”. In the case of CCCCCCCCC, the Potency is reported as “inactive”. With CC(C)(C)c1cccc(C(C)(C)C)c1O the Potency was “inactive”. For NC(N)=Nc1nc(CSCC/C(N)=N/S(N)(=O)=O)cs1, the Potency was “inactive”. For CC(=O)OC/C=C(C)/C=C/C=C(C)/C=C/C1=C(C)CCCC1(C)C, the Potency was “inactive”. In the case of C=CC(C)CCCC(C)(C)O (stereo not given), the Potency is reported as “inactive”. In the case of O=c1[nH]nnc2ccccc12, the Potency is reported as “inactive”. For CCCCCC(=O)O, the Potency was “inactive”. For COc1ccc(Cl)cc1C(=O)NCCc1ccc(S(=O)(=O)NC(=O)NC2CCCCC2)cc1, the Potency was “inactive”. With O=C1CCCC1 the Potency was “inactive”. For C=CCOC(=O)CC(C)C, the Potency was “inactive”. With CCOC(=O)CC(=O)OCC the Potency was “inactive”. With Cc1c(C(N)=O)cc([N+](=O)[O-])cc1[N+](=O)[O-] the “activation” value was -3.84% [at 30.3 µM] (inactive).
